# Screens deposited in PubChem by National Center for Advancing Translational Sciences (NCATS).
# A selection: hits, their analogues and other compounds. The true share with any hit is near 1.8%.
# TSHR antagonist = human thyrotropin receptor antagonism; P16473; TSHR-expressing cells, TSH-stimulated cAMP HTRF, 2 h; hits give low values; activity change, negative = inhibition, % at 11.5 µM; 0.2% of 330,000 active; AID 504810;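 active = activity change below a set negative limit, meaning inhibition stronger than a set level, cut at about -70% in these data; inconclusive = activity change between two set negative limits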; also: % is scaled to controls: 0 for no effect and ±100 for the full control effect
#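 Antagonism was scored as loss of TSH-driven cAMP in TSHR cells, stimulated with 4nM TSH (EC80) for 2 hours at 37 deg C and detected by homogeneous HTRF competition immunoassay.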
# HEK293 tox = cytotoxic in the GLP-1 receptor inverse agonist counter-screen; Potency, µM (series often up to 38.3 µM), without a hit: at the top dose activity change, negative = inhibition, actives largely listed as inhibitors; HEK293 cAMP-luciferase reporter cells, luminescence, 24 h; AID 624418; 0.13% of 410,000 active;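 also: loss of luciferase light is scored as toxicity; potency is read from the fitted curve at half-maximal effect; % is scaled to controls: 0 for no effect and ±100 for the full control effect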
#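 Cells in DMEM/10% Nu serum/1% pen-strep, 1536-well format. Pre-incubated 12 h, dosed with 23 nL compound, incubated a further 24 h. Luciferase detection, 12 min at room temp, luminescence.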
# PTHR1 agonist = agonists of human PTHR1 parathyroid hormone receptor. Q03431. 0.075% of 410,000 active. Potency, µM (highest dose often 115 µM), for the others: at the top dose activation, hits mostly activators. HEK293 GP2 PTHR1 cells, GloSensor cAMP luminescence, 1 h. AID 743266; also: potency is read from the fitted curve at half-maximal effect; nearly all actives have a fitted effect of over 55% in size
# Target sequence (Q03431 whole entry, looked up): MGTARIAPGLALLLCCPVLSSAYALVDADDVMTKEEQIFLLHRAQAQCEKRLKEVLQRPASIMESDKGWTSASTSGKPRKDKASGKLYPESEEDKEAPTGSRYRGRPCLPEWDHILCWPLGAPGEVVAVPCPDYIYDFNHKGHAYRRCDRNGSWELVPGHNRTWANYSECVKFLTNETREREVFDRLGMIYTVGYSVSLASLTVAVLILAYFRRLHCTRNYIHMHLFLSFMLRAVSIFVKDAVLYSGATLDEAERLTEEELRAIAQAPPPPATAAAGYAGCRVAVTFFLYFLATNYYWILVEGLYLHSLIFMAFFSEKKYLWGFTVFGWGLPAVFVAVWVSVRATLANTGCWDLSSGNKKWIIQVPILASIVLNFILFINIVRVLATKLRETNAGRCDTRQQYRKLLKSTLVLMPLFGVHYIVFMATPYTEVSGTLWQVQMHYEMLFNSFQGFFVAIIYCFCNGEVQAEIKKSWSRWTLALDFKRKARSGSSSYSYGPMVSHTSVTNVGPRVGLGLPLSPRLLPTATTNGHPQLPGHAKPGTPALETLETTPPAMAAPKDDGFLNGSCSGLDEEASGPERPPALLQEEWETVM
#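 HEK-293-derived GP2 cells expressing PTHR1 and a GloSensor cAMP reporter, 3,000/well, plated overnight, given luciferin plus IBMX (each 0.5 mM as added) for 1 h at 37 °C, then compound for 1 h at 37 °C. Luminescence was read after 15 min at room temperature.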
# GLP1R ag = activates the human GLP-1 receptor | HEK293 GLP-1R CRE-luciferase, luminescence, 4-6 h; cells express a hypersensitive GLP-1R form | 0.007% of 380,000 active | AID 624172 | P43220 | Potency, µM (top dose mostly 45.6 µM), for the others: at the highest dose activation, most hits filed as activators; also: potency is read from the fitted curve at half-maximal effect; % of control where 0% means no effect
# GLP1R inv ag = GLP-1 receptor (human) inverse agonism. P43220. HEK293 GLP-1R CRE-luciferase, luminescence, 24 h; GLP-1R form is constitutively active. Potency, µM (doses to about 38.3 µM), inactives show top-dose activity change, negative = inhibition, usual class: inhibitors. 1.6% of 410,000 active. AID 624417; also: potency is read from the fitted curve at half-maximal effect; % is scaled to controls: 0 for no effect and ±100 for the full control effect; nearly all actives have a fitted effect of over 55% in size
#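 Seeding at 200 cells/uL, 12 h culture, 24 hr compound treatment, then luciferase reagent and a luminescence read; cells are HEK293 stably expressing a constitutively active GLP-1R plus cAMP-responsive luciferase.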
# * marks the source's active call; other numbers are inactive results; i = inactive; ? = inconclusive; · = no result given; [ ] = another dose, or the depositor's remark. Unless noted, calls follow the shape of the dose curve; as a rule, active = well fitted curve in the direction sought with a large enough effect; inconclusive = small, poorly fitted or top-dose-only effect, or another doubt; inactive = no such curve, though single readings can be large; an effect the other way counts as inactive or inconclusive.
SMILES,TSHR antagonist,HEK293 tox,PTHR1 agonist,GLP1R ag,GLP1R inv ag
Cc1ccc(S(=O)(=O)N2CCN(Cc3noc(CCC(=O)N4CCCCC4)n3)CC2)c(C)c1,·,4%,i,·,-5%
O=C1COc2ccc(C(=O)CSc3ccccc3C(=O)O)cc2N1,3,15%,-1%,-1%,1%
COc1ccc2c(c1)-c1nc(NC(=O)c3cc(OC)c(OC)c(OC)c3)sc1CC2,·,?,?,·,10µM*
Cc1ccc(C2=NN(C(=O)CCl)C(c3cccs3)C2)o1 (centres undefined),16,?,-30%,10%,3.2µM*
CCOC(=O)C1(Cc2cccc(OC)c2)CCN(Cc2cccc3c2OCO3)CC1,3,-3%,-15%,4%,10µM*
COc1cc(C2Oc3ccccc3C=C2[N+](=O)[O-])cc(OC)c1OC (centres undefined),-33,-21%,-64%,-17%,11µM*
CCOC(=O)c1[nH]c(C)c(C(=O)NCCc2ccccc2)c1C,·,-1%,-19%,·,-5%
O=C1Nc2ccc(Br)cc2/C1=C/C1CC=CCC1 (centres undefined),-23,-27%,-95%,-5%,4.5µM*
CSCCC(NC(=O)[C@H](Cc1c[nH]c2ccccc12)NC(=O)CNC(=O)[C@H](CCSC)NC(=O)[C@H](Cc1ccc(OS(=O)(=O)O)cc1)NC(=O)[C@@H](N)CC(=O)O)C(=O)N[C@@H](CC(=O)O)C(=O)N[C@@H](Cc1ccccc1)C(N)=O (some centres undefined),·,·,·,30%,·
Cc1nc2c(c(C)nn2-c2ccccc2)c(C)c1CCC(=O)Nc1ccc(F)cc1,·,1%,-18%,·,-6%
Cc1ccc(-c2nc3sccn3c2Nc2ccc(C)c(C)c2)cc1,·,2%,-13%,·,-16%
CCN(C(=O)CN1C(=O)COc2ccc(S(=O)(=O)N3CCOCC3)cc21)c1ccc(OC)cc1,-140*,-5%,-14%,-2%,9%
CCOC(=O)c1c(C)oc2ncnc(Nc3cc(C)cc(C)c3)c12,·,4%,-20%,·,5%
CCOC(=O)C1Nc2c(F)cc(C)cc2C2c3ccccc3CC12 (centres undefined),·,26%,-35%,-4%,10µM*
O=C(CN1C=NS(=O)(=O)c2ccccc21)Nc1ccc(Br)cc1,·,3%,i,·,-17%
CCOC(=O)c1cc(-c2ccccc2)n(-c2cccc(C(=O)Nc3cccc(SC)c3)c2)c1C,·,-6%,-37%,·,3.5µM*
CC1CCN(CC(=O)Nc2ccccc2Sc2ccccc2)CC1,-11,5%,-17%,4%,4.5µM*
COc1ccc(/C=C2\SC(=N)N(c3nccs3)C2=O)cc1OC,-11,-29%,i,33%,10µM*
O=C(c1cc(Cl)nc2ccccc12)N1CCN(S(=O)(=O)c2cccc(C(F)(F)F)c2)CC1,8,-3%,-12%,8%,11µM*
COc1cccc(C(=O)Nc2ccccc2C(=O)OCc2cc(=O)n3nc(C4CC4)sc3n2)c1,·,-6%,i,·,12%
Cc1nn(-c2ccccc2)c2nc(C3CC3)cc(C(=O)Nc3cccc(F)c3)c12,·,-22%,-15%,·,5.6µM*
O=C(CSc1nc(=O)[nH]c2c1CCC2)NCc1ccc(F)cc1,·,-16%,i,·,0%
COc1ccc(OCc2n(CC(=O)OC3CC(C)CCC3C(C)C)c3ccccc3[n+]2C)cc1 (centres undefined),22,?,-18%,1%,?
O=C(NC(=S)N1CCN(c2nc(-c3ccccc3)cs2)CC1)c1cccnc1,12,-15%,-25%,-35%,8.9µM*
Cc1cccc(N(CC(=O)Nc2cccc(Cl)c2C)S(C)(=O)=O)c1C,·,5%,i,·,?
SMILES,TSHR antagonist,HEK293 tox,PTHR1 agonist,GLP1R ag,GLP1R inv ag
O=C(c1cccs1)N1N=C(c2ccccc2)CC1c1ccccc1O (centres undefined),4,-14%,i,19%,8.9µM*
CC1=CC(C)(C)Nc2ccc(Cc3ccc4c(c3)C(C)=CC(C)(C)N4)cc21,21,-15%,-34%,-1%,2.8µM*
COc1ccc(C(=O)N2c3ccccc3C(C)(c3ccc(Cl)cc3)CC2(C)C)cc1 (centres undefined),·,0%,-28%,·,?
N=c1n(CCN2CCCCC2)c2ccccc2n1CC(=O)c1ccc(Cl)c(Cl)c1,10,?,-5%,11%,5.6µM*
O=C(c1ccco1)c1cn(CCOc2ccc(Cl)cc2)c2ccccc12,·,-3%,-25%,·,-15%
O=C(CSCC(=O)N1CCCCC1)Nc1nc(-c2ccccc2)c(-c2ccccc2)s1,-18,-5%,-46%,-3%,5.6µM*
COCCCNC(=S)N/N=C/c1ccc(O)cc1O,-4,16%,i,13%,32%
Cc1noc2nc(C(=O)O)nc(N3CCCCC3)c12,·,3%,i,·,3%
Cc1cc2cc(CCNC(=O)c3ccc(S(=O)(=O)N4CCCC4)cc3)c(=O)[nH]c2cc1C,-77*,-23%,-34%,6%,?
OCCNc1nc(Nc2ccccc2)nc2ccccc12,-1,8%,i,1%,7.1µM*
NCCCC(N)C(=O)O (centres undefined),·,·,·,0%,·
COc1ccc(CCNC(=O)C(=O)NCC(c2cccs2)S(=O)(=O)c2cccs2)cc1 (centres undefined),·,-15%,-15%,·,?
Cc1nn(CCC(=O)NNC(=S)Nc2ccc(F)cc2)c(C)c1Br,-1,-24%,i,2%,-20%
CCO/C=C/C(O)(CNC(=O)c1ccc(C(C)(C)C)cc1)C(F)(F)F (centres undefined),3,-17%,-18%,-2%,8.9µM*
CCC(=O)N1c2ccccc2CC1C(=O)NCCc1ccccc1C (centres undefined),·,10%,i,·,-8%
O=C(Nc1c(-c2ccccc2)nc2ccccn12)c1cccc(F)c1,-2,-7%,3%,3%,10µM*
Fc1cccc(C2NN=C(c3ccccc3)S2)c1 (centres undefined),-7,1%,?,9%,3%
CC1(C)C([N+](=O)[O-])C(c2ccc(F)cc2)NC(c2ccc(F)cc2)C1[N+](=O)[O-] (centres undefined),0,25%,-7%,-2%,10µM*
O=C(NC1CCN(C(=O)N2c3ccccc3Sc3ccccc32)CC1)c1ccccc1Cl,-19,-1%,-68%,-3%,10µM*
COc1cccc(NC(=O)Nc2ccc(C(C)(C)C)cc2)c1,-10,-31%,-30%,9%,6.3µM*
Cc1cc(C)nc(N/N=C/c2ccccc2)n1,-4,-1%,i,-9%,0%
CCc1ccccc1NNC(=O)c1snnc1C,14,?,i,11%,10µM*
CCCCC[C@@H](C)N1C[C@H](COCc2ccccc2)Oc2cc(N3CCC[C@@H]3CO)ccc2S1(=O)=O,·,-14%,-40%,0%,11µM*
